# Reference: PubChem BioAssay (Tox21)
# Active and inactive are the calls of the source. Unless noted, the call rests on the fitted dose curve.
# Target: Estrogen receptor (Homo sapiens) (UniProt P03372)
# Experiment: qHTS assay to identify small molecule agonists of the estrogen receptor alpha (ER-alpha) signaling pathway (AID 743075);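 further: HEK293 GripTite cells with ER-alpha and UAS-driven beta-lactamase reporter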
# Settings: HEK293 ER-alpha-UAS-bla, beta-lactamase FRET ratio, 18 h; series mostly up to 70.1 µM; activation: at the top concentration
# On the % scale 0 is the no-effect control and ±100 the full control effect; potency means the concentration at half of the fitted maximal effect.
# Chain of Estrogen receptor (Homo sapiens) (P03372 whole entry, looked up): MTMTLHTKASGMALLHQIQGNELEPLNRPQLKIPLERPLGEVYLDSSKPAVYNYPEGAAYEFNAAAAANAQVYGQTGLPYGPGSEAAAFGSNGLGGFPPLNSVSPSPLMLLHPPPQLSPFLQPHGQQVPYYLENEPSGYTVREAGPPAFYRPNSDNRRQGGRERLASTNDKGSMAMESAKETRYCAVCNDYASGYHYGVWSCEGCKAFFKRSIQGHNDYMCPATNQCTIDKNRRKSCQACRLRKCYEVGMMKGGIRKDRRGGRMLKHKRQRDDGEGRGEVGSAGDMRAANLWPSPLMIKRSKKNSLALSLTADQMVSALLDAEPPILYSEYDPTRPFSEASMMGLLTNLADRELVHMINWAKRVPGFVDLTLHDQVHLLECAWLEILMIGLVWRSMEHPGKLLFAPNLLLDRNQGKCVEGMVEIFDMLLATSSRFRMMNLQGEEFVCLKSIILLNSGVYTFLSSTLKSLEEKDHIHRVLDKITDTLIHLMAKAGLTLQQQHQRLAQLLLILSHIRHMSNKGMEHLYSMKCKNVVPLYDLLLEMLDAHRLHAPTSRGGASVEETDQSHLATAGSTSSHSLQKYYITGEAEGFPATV
SMILES,Potency,activation
CCC(=O)Oc1ccc(/C(CC)=C(\CC)c2ccc(OC(=O)CC)cc2)cc1,1.4 nM [inconclusive] (active),–
Cc1cc(O)c(C(C)C)cc1Cl,inactive,–
CCCOC(=O)c1ccc(C(=O)OCCC)nc1,–,-4.1% (inactive)
COCC(O)CO (configuration not stated),–,-3.96% [at 79.1 µM] (inactive)
OC/C(Br)=C(\Br)CO,–,-1.05% (inactive)
O=C1OCCN1/N=C/c1ccc([N+](=O)[O-])o1,848 nM [inconclusive] (active),–
CCC(Cc1ccccc1)(C(=O)c1ccc(N2CCOCC2)cc1)N(C)C (configuration not stated),49000 nM [inconclusive] (active),–
CCn1nc(C)c2c1C(=O)NCC(c1ccc(O)cc1)=N2,–,5.66% (inactive)
Cc1cc(C(=C2C=CC(=Nc3ccc(S(=O)(=O)O)cc3S(=O)(=O)O)C=C2)c2ccc(Nc3ccc(S(=O)(=O)O)cc3)cc2)ccc1N,–,1.66% (inactive)
C1COCO1,–,-2.04% (inactive)
NC(=O)Nc1ccc(Cl)cc1,–,-2.61% (inactive)
CCOC(=O)/C=C/C(=O)O,–,10% (inactive)
CN1C(=O)CC(C)(c2ccccc2)C1=O (configuration not stated),–,-1.15% (inactive)
ON(Cc1ccccc1)Cc1ccccc1,–,-0.845% (inactive)
Nc1ccc(S(=O)(=O)O)c(N)c1,–,-1.86% (inactive)
Oc1ccc(Nc2ccccc2)cc1,55000 nM [activator] (active),–
CNC(=O)N(c1ccccc1)c1ccccc1,–,-0.437% [at 79.1 µM] (inactive)
CCC(C(=O)OCCN(CC)CC)c1ccccc1 (configuration not stated),–,-3.68% (inactive)
O=C(O)C(Cc1cc(I)c(O)c(I)c1)c1ccccc1 (configuration not stated),–,8.29% (inactive)

SMILES,Potency,activation
[O]=[Bi],–,-1.87% [at 6.71 µM] (inactive)
CCCOCCOCCO,–,-0.441% (inactive)
CC(C)=CC=O,–,-0.183% [at 79.1 µM] (inactive)
O=C(NCCCN1CCOCC1)c1ccc(Cl)cc1,–,-2.94% (inactive)
CC1(C)O[C@@H]2C[C@H]3[C@@H]4CCC5=CC(=O)C=C[C@]5(C)[C@H]4[C@@H](O)C[C@]3(C)[C@]2(C(=O)CO)O1,–,4.64% (inactive)
CCN(CC)CCNC(=O)c1ccc(NC(C)=O)cc1,–,-1.06% (inactive)
O=[N+]([O-])c1cccc(S(=O)(=O)NCCNS(=O)(=O)c2cccc([N+](=O)[O-])c2)c1,–,4.42% (inactive)
O=S(=O)(c1ccccc1)c1ccc(Cl)cc1,–,2.48% (inactive)
CO[C@H]1C=CO[C@@]2(C)Oc3c(C)c(O)c4c(O)c(c5c(c4c3C2=O)=NC2(CCN(CC(C)C)CC2)N=5)NC(=O)/C(C)=C\C=C/[C@H](C)[C@H](O)[C@@H](C)[C@@H](O)[C@@H](C)[C@H](OC(C)=O)[C@@H]1C,inactive,–
CC(=O)OCC(=O)[C@H]1CC[C@H]2[C@@H]3CCC4=CC(=O)CC[C@]4(C)[C@H]3CC[C@]12C,–,1.53% (inactive)
COc1cc2[nH]c(=O)[nH]c(=O)c2cc1OC,–,3.07% [at 32.9 µM] (inactive)
CC(CCc1ccc2c(c1)OCO2)NN (configuration not stated),–,7.66% (inactive)
CC1CN(c2cc3c(cc2F)c(=O)c(C(=O)O)cn3-c2ccc(F)cc2F)CCN1 (configuration not stated),–,-1% (inactive)
CC(=O)Nc1ccccc1C,–,-0.265% [at 79.1 µM] (inactive)
CCOC(=N)CC(=O)OCC,–,-2.64% (inactive)
Nc1ccc(S(=O)(=O)O)cc1,–,1.87% [at 79.1 µM] (inactive)
CC1=C(C=O)C(C)(C)CCC1,–,1.91% (inactive)
COC(OC)(C(=O)c1ccccc1)c1ccccc1,12.3 nM [inconclusive] (active),–

# Target: Estrogen receptor (Homo sapiens) (UniProt P03372)
# Experiment: qHTS assay to identify small molecule agonists of the estrogen receptor alpha (ER-alpha) signaling pathway using the BG1 cell line (AID 743079; active means well fitted activation curve with a large enough effect in the repeat runs; inconclusive means weak or mixed curves, or effect the other way; inactive means no such curve, though single readings can be large or run the other way; further: nearly all actives have a fitted effect of over 20% in size)
# Settings: BG1Luc4E2 cells, ERE-luciferase agonist, 22 h; activation: at 70.3 µM (top of the series)
SMILES,activation,Potency
CCC(=O)Oc1ccc(/C(CC)=C(\CC)c2ccc(OC(=O)CC)cc2)cc1,77.1% (active),–
Cc1cc(O)c(C(C)C)cc1Cl,-0.892% (inactive),–
CCCOC(=O)c1ccc(C(=O)OCCC)nc1,0.832% (inactive),–
COCC(O)CO (configuration not stated),6.2% [at 95 µM] (inactive),–
O=C1OCCN1/N=C/c1ccc([N+](=O)[O-])o1,–,0.168 µM (active)
CCn1nc(C)c2c1C(=O)NCC(c1ccc(O)cc1)=N2,-3.64% (inactive),–
Cc1cc(C(=C2C=CC(=Nc3ccc(S(=O)(=O)O)cc3S(=O)(=O)O)C=C2)c2ccc(Nc3ccc(S(=O)(=O)O)cc3)cc2)ccc1N,5.62% (inactive),–
C1COCO1,0.846% (inactive),–
NC(=O)Nc1ccc(Cl)cc1,-6.15% (inactive),–
CCOC(=O)/C=C/C(=O)O,-6.53% (inactive),–
CN1C(=O)CC(C)(c2ccccc2)C1=O (configuration not stated),0.889% (inactive),–
ON(Cc1ccccc1)Cc1ccccc1,1.26% (inactive),–
Nc1ccc(S(=O)(=O)O)c(N)c1,-0.497% (inactive),–
Oc1ccc(Nc2ccccc2)cc1,–,30.6 µM (active)
CNC(=O)N(c1ccccc1)c1ccccc1,-3.3% [at 95 µM] (inactive),–
CCC(C(=O)OCCN(CC)CC)c1ccccc1 (configuration not stated),-13.3% (inactive),–
CCCOCCOCCO,8.86% (inactive),–
CC(C)=CC=O,-8.61% [at 95 µM] (inactive),–
O=C(NCCCN1CCOCC1)c1ccc(Cl)cc1,0.0492% (inactive),–
CC1(C)O[C@@H]2C[C@H]3[C@@H]4CCC5=CC(=O)C=C[C@]5(C)[C@H]4[C@@H](O)C[C@]3(C)[C@]2(C(=O)CO)O1,–,0.596 µM (active)
CCN(CC)CCNC(=O)c1ccc(NC(C)=O)cc1,0.553% (inactive),–
O=[N+]([O-])c1cccc(S(=O)(=O)NCCNS(=O)(=O)c2cccc([N+](=O)[O-])c2)c1,-6.95% (inactive),–
CO[C@H]1C=CO[C@@]2(C)Oc3c(C)c(O)c4c(O)c(c5c(c4c3C2=O)=NC2(CCN(CC(C)C)CC2)N=5)NC(=O)/C(C)=C\C=C/[C@H](C)[C@H](O)[C@@H](C)[C@@H](O)[C@@H](C)[C@H](OC(C)=O)[C@@H]1C,-22.7% (inactive),–
CC(=O)OCC(=O)[C@H]1CC[C@H]2[C@@H]3CCC4=CC(=O)CC[C@]4(C)[C@H]3CC[C@]12C,–,4.22 µM (active)
CC1CN(c2cc3c(cc2F)c(=O)c(C(=O)O)cn3-c2ccc(F)cc2F)CCN1 (configuration not stated),-6.36% (inactive),–
CC(=O)Nc1ccccc1C,-9.12% [at 95 µM] (inactive),–
CCOC(=N)CC(=O)OCC,-11.1% (inactive),–
Nc1ccc(S(=O)(=O)O)cc1,–,38.8 µM (active)
CC1=C(C=O)C(C)(C)CCC1,-13.3% (inactive),–
COC(OC)(C(=O)c1ccccc1)c1ccccc1,–,4.32 µM (active)
